Compounds with a hit are over-represented: about 1.8% of the library has one in this group of screens.
697 NFkB inh: lowers PMA/ionomycin-induced NF-kB signal in 697 B cells; 697 B-cell NF-kB luciferase reporter, 16 h; inhibition, % at 4 µM; 0.33% of 330,000 active; AID 435022; in the data active = inhibition above about 35%
Beta cell apopt: blocks beta cell apoptosis; protection from apoptosis, % (test concentration not listed); 0.8% of 300,000 active; INS-1E cytokine-induced death, ATP luminescence, 48 h; percent of positive-control rescue, neutral wells zero;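 active = Every replicate reaches about 75%, or at least half do and their mean reaches it too, limit read from the data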;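 also: 0% = cytokine-treated negative control wells and 100% = positive control rescue; higher means more ATP so stronger rescue from cytokine killing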
Gli-Sufu antag: antagonists of Gli-Sufu signaling; 0.74% of 340,000 active; inhibition, % at 5 µM; Sufu-KO-LIGHT fibroblasts, Gli luciferase reporter luminescence;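 active = inhibition above about 55%, limit read from the data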;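 also: 0% = DMSO-treated cells and 100% = wells with medium but no cells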
Jurkat NFkB inh: inhibitors of the PMA/ionomycin-induced NF-kB reporter in Jurkat cells; 0.53% of 330,000 active; PMA/ionomycin-induced NF-kB luciferase reporter, luminescence; inhibition, % at 4 µM; in the data active = inhibition above about 50%
697 NFkB conf: inhibitors of the PMA/ionomycin-induced NF-kB reporter in 697 B cells, retest; 35% of 2,000 active; 697 B-cell NF-kB luciferase, 16 h; inhibition, % at 4 µM; AID 449746; shares compounds with 697 NFkB inh; in the data active = inhibition mostly above about 28%, no sharp cut-off; inactive = mostly below about 22%
* marks the source's active call; other numbers are inactive results; i = inactive; . = not tested or not shown.

SMILES | 697 NFkB inh | Beta cell apopt | Gli-Sufu antag | Jurkat NFkB inh | 697 NFkB conf
CC(Sc1ncnc2sc(-c3ccccc3)cc12)C(N)=O (stereo not drawn) | -17.2 | -3.1 | -12.3 | -10.8 | .
O=C(CCl)Nc1ccccc1Sc1ccccc1 | 41.0* | -11.5 | -5.9 | 17.3 | 34.1*
CC(=O)Nc1ccc(/C=C(\C#N)C(=O)NC2CCCCC2)cc1 | 45.9* | -7.7 | 3.3 | 3.0 | -7.9
CCCC(=O)Nc1ccc(C(=O)Nc2cccc(OC)c2)cc1 | 7.3 | -3.9 | -15.1 | -20.2 | .
COc1ccc(-c2csc(NC(=O)CSc3nnc(Nc4ccccc4C)s3)n2)cc1 | -23.7 | 1.0 | -11.5 | -12.6 | .
Cc1ccc(-c2nn3c(C)nnc3c3ccccc23)cc1S(=O)(=O)N1CCN(CCO)CC1 | 36.6* | 9.7 | 4.0 | -16.4 | 36.5*
O=c1cccc2c1c1cc[nH]c3ccc(=O)n2c31 | 55.9* | -5.4 | -1.1 | 23.6 | 52.2*
Cc1ccc(NC(=O)Cn2c(=O)c(C)nc3ccccc32)cc1 | 10.1 | -7.1 | 8.1 | -3.5 | .
Cc1ccc(N(C(=O)c2csnn2)C(C(=O)NC2CCCCC2)c2ccncc2)cc1 (stereo not drawn) | 13.9 | -5.3 | -16.4 | -3.8 | .
Fc1ccc(-c2nnc3ccc(N4CCCC4)nn23)cc1 | 8.6 | . | -5.0 | 4.6 | .
CC1=CC(C)(C)Nc2ccc(OC(=O)c3ccco3)cc21 | 78.6* | -20.4 | 8.8 | 13.9 | 38.2*
O=C(NC(=S)Nc1cccnc1)c1cccs1 | -0.3 | -2.9 | -5.1 | -17.5 | .
CCc1cc(C(=O)N2CCc3c([nH]c4ccccc34)C2c2ccc(OC)cc2F)no1 (stereo not drawn) | i | 12.0 | -1.9 | -1.9 | -48.1
O=C(C[N+]1(CC#Cc2ccccc2)CCCCC1)c1ccccc1 | -4.2 | -2.9 | 11.3 | -11.3 | .
CC(OC(=O)C1CC=CCC1C(N)=O)C(Cl)=C(Cl)Cl (stereo not drawn) | 9.0 | -5.6 | 1.8 | 7.9 | .
CCOC(=O)Cc1csc(NC(=S)NC(=O)c2ccc(C)cc2)n1 | 69.8* | -5.9 | 28.3 | -5.1 | 88.9*
CC(C)(C)CN1C(N)=NC[C@@H]1Cc1ccc(O)cc1 | 43.7* | 6.1 | 17.2 | 2.2 | 15.2
Cc1ccc(S(=O)(=O)N2CCN(Cc3ccco3)CC2)cc1C | 4.3 | -1.3 | 1.8 | 9.5 | .
CC[C@@H]1[C@H]2CCCC(=O)N3CC[C@@H](C[C@@H]1OC(=O)NCc1ccccc1)[C@@H]23 | 20.4 | 1.4 | -1.6 | 3.3 | .
CCc1cccc(NC(=O)CC2SC(N3CCCC3)=NC2=O)c1 (stereo not drawn) | 14.6 | -3.1 | -11.9 | 11.1 | .
Cc1cccc(NC(=O)c2ccc3c(Cl)c4c(nc3c2)CCCC4)n1 | -210.3 | -4.0 | -39.8 | -125.6 | .
O=C(c1cc2cc(Cl)ccc2[nH]1)N1CCc2ccccc2C1 | 4.9 | 0.1 | -0.6 | -4.4 | .
CCCN1C(=O)/C(=C/c2c(N3CCNC(=O)C3CC(=O)OCC)nc3c(C)cccn3c2=O)SC1=S (stereo not drawn) | 36.7* | 6.4 | 0.9 | 10.0 | 36.3*
CCc1ccc(NC(=O)Nc2ccsc2C(=O)OC)cc1 | -357.9 | 4.2 | -45.3 | -32.1 | -315.4
Cc1ccc2nc(NC(=O)CSCC(=O)OCC(=O)c3ccc(Br)cc3)sc2c1 | 64.5* | -4.0 | 26.2 | 40.5 | 54.0*
SMILES | 697 NFkB inh | Beta cell apopt | Gli-Sufu antag | Jurkat NFkB inh | 697 NFkB conf
CNC(=O)C(=O)NCCN1CCN(C(=O)c2ccc([N+](=O)[O-])cc2)CC1 | 35.1* | -0.9 | 2.3 | 9.7 | 14.7
COc1cccc(Nc2nn3c(=O)c4ccccc4nc3s2)c1 | -80.1 | 4.3 | -41.6 | -102.1 | .
NC(=O)COc1cccc(/C=N/NC(=O)c2ccc(-n3cccc3)cc2)c1 | 51.8* | 3.6 | -2.9 | 10.2 | -7.2
CC(=O)OC(C[N+]1(C)CCCCCC1)c1ccccc1 (stereo not drawn) | 9.9 | 0.0 | 6.7 | 2.7 | .
CN(C)CCCN=Cc1c(-c2ccccc2)[nH]n(-c2nc3ccccc3s2)c1=O | 42.0* | -0.1 | 0.7 | 13.4 | 43.8*
CCOC(=O)C(=CNc1ccc(-c2ccco2)c(Cl)c1)C(=O)OCC | 7.3 | 6.1 | -7.9 | 19.3 | .
O=C(Nc1ccccc1)NC1CCCCCCC1 | -42.4 | . | -36.1 | -65.1 | .
O=C(Nc1ccccc1C(=O)Nc1nnc(C(F)(F)F)s1)c1ccccc1 | 96.2* | 12.4 | 76.1* | -3.1 | 93.5*
CCCNC(=O)c1n[nH]c2c1CC(C(C)(C)CC)CC2 (stereo not drawn) | -8.0 | -14.0 | 14.6 | 4.1 | .
O=C(NCCN1CCN(C(=O)c2ccc([N+](=O)[O-])cc2)CC1)C(=O)NCc1ccccc1 | -3.8 | -0.1 | 20.8 | 8.1 | .
Oc1ccccc1C=Nc1ccccc1-c1nc2ccccc2[nH]1 | -268.0 | -1.3 | -54.1 | -39.5 | -80.7
CCn1nnc2c(=O)oc3ccccc3c21 | 8.7 | -10.1 | -12.3 | 4.8 | .
CCN1C(=O)c2cccc3c(S(=O)(=O)Nc4ccccn4)ccc1c23 | 58.3* | -12.8 | 34.2 | 3.5 | 54.4*
CC(=O)Nc1sc2c(c1C(c1ccc(F)cc1)N1CCOCC1)CCCC2 (stereo not drawn) | 36.5* | 8.4 | 8.5 | -5.5 | -18.9
Cc1ccc(-c2nn3c(C)nnc3c3ccccc23)cc1S(=O)(=O)NC(C)(C)CO | 35.6* | . | 22.0 | -0.9 | 61.5*
O=C(NCCCn1ccnc1)/C(=C\c1cccnc1)NC(=O)c1ccco1 | 9.6 | -1.3 | -3.3 | -0.3 | .
Cc1ccc(C(=O)OCC(=O)N(CC(C)C)c2c(N)n(Cc3ccccc3)c(=O)[nH]c2=O)o1 | 40.4* | . | 6.4 | 15.7 | 26.5*
N#Cc1ccc(-c2cn(-c3ccccc3)c3[n+]2CCCS3)cc1 | 6.5 | -3.3 | 9.8 | -13.4 | .
C=CCNC(=O)c1ccccc1NS(=O)(=O)c1ccc(SC)cc1 | 24.7 | 1.6 | 0.1 | 12.8 | .
CC(C)(C)c1ccc(-c2noc(CCC(=O)Nc3cccnc3)n2)cc1 | 90.8* | 5.1 | 70.6* | -54.3 | 91.3*
Cn1c(=O)[nH]c(=O)c2c1nc(N/N=C/c1ccncc1)n2Cc1ccc(Cl)cc1 | 37.7* | 3.3 | 16.3 | -1.5 | 17.6
Cn1c(=N)n(CC(=O)c2ccc(Br)cc2)c2ccccc21 | -344.3 | -11.5 | -56.4 | -91.6 | -283.2
Cc1oc(-c2cccc(Cl)c2)nc1CN(C)C1CCOC1 (stereo not drawn) | -12.2 | -3.9 | -0.4 | -8.0 | .
Oc1ccccc1-c1cc(-c2ccc3c(c2)OCCO3)n[nH]1 | -432.9 | 14.2 | 8.7 | -138.0 | -453.2
CCOc1ccc(C(F)(F)F)cc1NC(=O)c1ccc(OC)c([N+](=O)[O-])c1 | 40.2* | 0.2 | 19.2 | 0.4 | 26.5
SMILES | 697 NFkB inh | Beta cell apopt | Gli-Sufu antag | Jurkat NFkB inh | 697 NFkB conf
CC(C)(C)c1ccc(-c2noc(CCC(=O)NCC3CCCO3)n2)cc1 (stereo not drawn) | 95.9* | -3.3 | 73.1* | 8.5 | 87.5*
O=C1CC(c2ccc3c(c2)OCCO3)Oc2ccc([N+](=O)[O-])cc21 (stereo not drawn) | -256.2 | 9.2 | 28.5 | -130.3 | -228.2
COc1ccc2c(c1)nc(SCC(C)O)n2C (stereo not drawn) | -8.0 | -4.5 | -6.6 | -2.3 | .
CC(=O)Nc1ccc(OCCC[n+]2ccccc2)cc1 | -3.2 | -4.9 | -3.4 | 6.7 | .
CN(C)CC(C(=O)c1ccccc1)c1ccccc1 (stereo not drawn) | -252.9 | 106.5* | 33.2 | 38.3 | -24.1
COc1ccc(-c2noc(CCCC(=O)Nc3ccc(C(N)=O)cc3)n2)cc1 | 78.0* | -2.8 | 43.0 | 9.8 | 44.7*
Cc1ccc(/C=C2\SC(=S)N(CCCC(=O)Nc3ccccn3)C2=O)cc1 | 80.8* | -9.6 | 46.9 | 5.0 | 95.8*
Cc1ccc(C(=O)CSc2nnc(COc3ccccc3)o2)cc1 | 53.9* | -5.0 | -0.3 | 6.5 | 40.5*
